KB-3-1 tox – qHTS assay for MDR1-selective chemotherapeutics: Primary screen using the parental adenocarcinoma cell KB-3-1; KB-3-1 viability, CellTiter-Glo ATP luminescence, 72 h; Potency, µM (top dose mostly 46.1 µM), actives largely listed as cytotoxic; 1.4% of 400,000 active; note: nearly all actives have a fitted effect of over 60% in size
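KB-3-1 cells, DMEM (no phenol red) + 10% FBS; compound by pin transfer, 72 h, 37 °C. Readout: CellTiter-Glo luminescence after 10 min. Data normalized, curve-fitted.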
MCF10A rereplic – A quantitative high throughput screen for small molecules that induce DNA re-replication in MCF 10a normal breast cells. AID 624296, 2012. MCF 10A DNA re-replication, Hoechst nuclear intensity, 48 h. Potency, µM (highest dose often 46.1 µM), most hits filed as activators. 2.9% of 350,000 active; note: nearly all actives have a fitted effect of over 50% in size
KB-V1 MDR tox – qHTS assay for MDR1-selective chemotherapeutics: Primary screen using the drug-selected MDR subline cells KB-V1; KB-V1 MDR cells viability, CellTiter-Glo, 72 h; Potency, µM (highest dose often 46.1 µM), hits mostly cytotoxic; 3.4% of 400,000 active; note: nearly all actives have a fitted effect of over 60% in size
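KB-V1 cells (P-gp-expressing MDR subline of KB-3-1) in phenol-red-free DMEM with 10% FBS were exposed to library compounds over a concentration series for 72 h at 37 degrees C. Viability read by CellTiter-Glo luminescence; concentration-effect curves fitted after normalization.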
SW480 rereplic – A quantitative high throughput screen for small molecules that induce DNA re-replication in SW480 colon adenocarcinoma cells; SW480 DNA re-replication, Hoechst DNA content imaging, 48 h; Potency, µM (highest dose often 46.1 µM), usual class: activators; 1.8% of 340,000 active; note: nearly all actives have a fitted effect of over 55% in size
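Per well, 250 cells were exposed to pinned compound for 48 hr. Nuclear DNA was visualised with Hoechst (40 min, 37 C) and total object intensity recorded by fluorescence scanning.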
ELG1 repair inh – qHTS screen for small molecules that inhibit ELG1-dependent DNA repair in human embryonic kidney (HEK293T) cells expressing luciferase-tagged ELG1 | HEK293T ELG1-luciferase reporter, luminescence, 16 h; DNA damage induced by 5-fluorouridine | Potency, µM (highest dose often 46.1 µM), usual class: inhibitors | 2.3% of 330,000 active | AID 504467, 2011; note: nearly all actives have a fitted effect of over 55% in size
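Reporter activity after DNA damage by 5-fluorouridine is monitored. Compound-treated cells incubate 16 hr at 37 °C, then ONE-Glo is added for 30 min before luminescence reading.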
Each line names hits and unclear results; the compound was inactive in the other large screens. Only some compounds are listed: those with a hit (about 8.2% of all), similar ones and a draw of the others. Calls come from the whole dose curve; as a rule, active = well fitted curve in the direction sought with a large enough effect; inconclusive = small, poorly fitted or top-dose-only effect, or another doubt; inactive = no such curve, though single readings can be large; an effect the other way counts as inactive or inconclusive.

CCOC(=O)c1c[nH]c2ccc([N+](=O)[O-])cc12	none (no result: ELG1 repair inh)
CCN(CC)c1ccc(C(=O)NCc2ccc3c(c2)CCN3C(=O)c2ccc(F)cc2)cc1	KB-3-1 tox 14.6µM, KB-V1 MDR tox inconclusive (no result: MCF10A rereplic, SW480 rereplic, ELG1 repair inh)
CC1(C(=O)NCc2ccccc2)Cc2c(-c3ccc4c(c3)OCO4)ccnc2O1 (centres undefined)	KB-3-1 tox 4.6µM, KB-V1 MDR tox 2.1µM (no result: MCF10A rereplic, SW480 rereplic, ELG1 repair inh)
O=c1[nH]cnc2sc(-c3ccccc3)cc12	ELG1 repair inh inconclusive
O=C(CN1CCOCC1)Nc1nc(-c2ccccc2)cs1	none
COc1ccc(/C=C/C(=O)OCC(=O)NCC2CCCO2)cc1 (centres undefined)	none
COc1ccc(S(=O)(=O)N2CCCCCC2)cc1C(=O)N1CCN(c2ccccc2O)CC1	KB-V1 MDR tox inconclusive, ELG1 repair inh 13µM
CCCCN1C(=O)C(CC(=O)NCCc2ccccn2)CC(C(=O)N2CCOCC2)=C1C (centres undefined)	none (no result: MCF10A rereplic, SW480 rereplic, ELG1 repair inh)
CC(C)c1ccc(C(=O)NCCCN2CCN(CCCNC(=O)c3ccc(C(C)C)cc3)CC2)cc1	MCF10A rereplic 23.1µM, KB-V1 MDR tox inconclusive, SW480 rereplic inconclusive
COc1ccc(Cn2c(SCc3cc(C)ccc3C)nc3cc(OC)c(OC)cc3c2=N)cc1	KB-3-1 tox inconclusive, MCF10A rereplic 3.66µM, KB-V1 MDR tox 11.2µM, SW480 rereplic inconclusive, ELG1 repair inh inconclusive
CC(=O)Nc1ccc(S(=O)(=O)N[C@@H](C)C(=O)OCC(=O)c2ccc(C)cc2)cc1	ELG1 repair inh inconclusive
Nc1nnc(SCC(=O)Nc2cccc(S(=O)(=O)N3CCCCC3)c2)s1	MCF10A rereplic inconclusive, SW480 rereplic inconclusive
Cc1ncc([N+](=O)[O-])n1S(=O)(=O)c1ccc2c(c1)OCCO2	KB-V1 MDR tox inconclusive (no result: ELG1 repair inh)
Cc1occc1C(=O)N/N=C/C=C\c1ccccc1[N+](=O)[O-]	ELG1 repair inh inconclusive
CC(=O)/C(C#N)=C1\NC(=O)C(Cc2ccccc2C)S1 (centres undefined)	KB-3-1 tox inconclusive, KB-V1 MDR tox 5.8µM
CCCCn1c(=N)n(CC(O)COc2cccc(C)c2)c2ccccc21 (centres undefined)	KB-3-1 tox 21µM, KB-V1 MDR tox 21µM, SW480 rereplic inconclusive, ELG1 repair inh inconclusive
CCOC(=O)c1c(C)[nH]c(C)c1S(=O)(=O)N1CCC(C(=O)NCc2ccc(OC)cc2)CC1	none (no result: MCF10A rereplic, SW480 rereplic, ELG1 repair inh)
Cc1ccc(OC(=O)c2cc(-c3ccccc3)nc3ccc(C)cc23)cc1	none (no result: MCF10A rereplic, SW480 rereplic, ELG1 repair inh)
CC1CCc2c(sc3nc(CN4CCOCC4)nc(N4CCc5ccccc5C4)c23)C1 (centres undefined)	MCF10A rereplic inconclusive, ELG1 repair inh inconclusive
CSc1ccc(/C=C(/NC(=O)c2ccc(C)cc2)C(=O)Nc2cccc(C)c2)cc1	none
Cc1onc(-c2ccccc2Cl)c1C(=O)N1CCC(Cc2ccccc2)CC1	KB-3-1 tox inconclusive, MCF10A rereplic inconclusive
COC(=O)C1=C(Nc2ccc(C)cc2)C=C(C)C(C(=O)OC)C1c1ccc(OC)cc1 (centres undefined)	MCF10A rereplic inconclusive, SW480 rereplic 15µM
CCOc1ccccc1NC(=O)Cn1cc(C(=O)c2ccc(Cl)cc2)c(=O)c2ccc(C)nc21	none (no result: MCF10A rereplic, SW480 rereplic, ELG1 repair inh)
CCOC(=O)c1c(C)c(-c2ccccc2)n(CC(=O)NC2CCCCC2)c1C	none (no result: MCF10A rereplic, SW480 rereplic, ELG1 repair inh)
CN(Cc1ccccc1)Cc1nc2c(c(=O)n(C)c(=O)n2C)n1Cc1ccccc1Cl	KB-V1 MDR tox 9.2µM, ELG1 repair inh 14.6µM
O=C(NNC(=O)c1cc(Br)ccc1O)c1csc(N2CCOCC2)n1	KB-3-1 tox inconclusive, KB-V1 MDR tox inconclusive, SW480 rereplic 4.11µM, ELG1 repair inh inconclusive
CN(Cc1ccc(Cl)cc1Cl)C(=O)c1cccc(S(=O)(=O)NCc2ccccc2)c1	KB-3-1 tox inconclusive, KB-V1 MDR tox 5.17µM (no result: ELG1 repair inh)
CSc1ccc(NC(=O)NN(c2ccccc2)C2CCS(=O)(=O)C2)cc1 (centres undefined)	none (no result: MCF10A rereplic, SW480 rereplic, ELG1 repair inh)
Cc1ccc(NC(=O)Cc2nc(COC(=O)c3c(F)cccc3Cl)cs2)cc1	ELG1 repair inh 18µM
COc1ccc(-n2ncc3c(NCc4ccco4)ncnc32)cc1	KB-V1 MDR tox 20.6µM, ELG1 repair inh inconclusive
O=C(NCCC1=CCCCC1)c1cnccn1	ELG1 repair inh inconclusive
CC(=O)CC1OC(=O)C(Br)=C1NCc1ccccc1 (centres undefined)	MCF10A rereplic 2.6µM, SW480 rereplic inconclusive, ELG1 repair inh inconclusive
C/C(=N\NC(=O)c1cc(C2CC2)nc2ccccc12)c1ccc(O)cc1O	KB-3-1 tox inconclusive, SW480 rereplic 1.5µM, ELG1 repair inh inconclusive
O=C(CN1CCC(c2nc3ccccc3s2)CC1)N1CCCCC1	ELG1 repair inh inconclusive
Cc1ccccc1/C=N/Nc1ncnc2nc[nH]c12	SW480 rereplic 18µM, ELG1 repair inh inconclusive
O=C(Cn1cnc2sc3c(c2c1=O)CCCC3)NCC(=O)Nc1ccc(F)cc1F	none
CC(=O)Nc1ccc2cc3ccc(NC(C)=O)cc3nc2c1	KB-3-1 tox 23µM, ELG1 repair inh inconclusive
Cc1ccc(NC(=O)CN(C)C(=O)CSc2nnc(N)s2)cc1	none
CO/N=C/c1ccc(N2CCN(C(=O)c3ccc(Cl)cc3Cl)CC2)c([N+](=O)[O-])c1	KB-3-1 tox 13µM, KB-V1 MDR tox 2.6µM
O=[N+]([O-])c1ccc(S(=O)Cc2ccccc2)c([N+](=O)[O-])c1 (centres undefined)	KB-3-1 tox inconclusive, MCF10A rereplic 4.1µM, KB-V1 MDR tox inconclusive, SW480 rereplic 23µM (no result: ELG1 repair inh)
Cc1cc(C)nc(NC(=NCCc2c[nH]c3ccccc23)NC(=O)c2ccco2)n1	KB-3-1 tox inconclusive, MCF10A rereplic inconclusive, KB-V1 MDR tox inconclusive, ELG1 repair inh 11.6µM
O=C(NCCc1ccccc1)C1CCN(c2nc3ccccc3o2)CC1	ELG1 repair inh inconclusive
CC1(C)N=C(N)N=C(N)N1c1cccc(C#N)c1	KB-3-1 tox 16.4µM, SW480 rereplic inconclusive (no result: ELG1 repair inh)
NC1=NC(c2ccc(F)cc2)n2c(nc3ccccc32)N1 (centres undefined)	MCF10A rereplic 25.9µM, SW480 rereplic inconclusive
COc1ccc(-c2nc(SC(C)C(=O)NCC3CCCO3)n[nH]2)cc1 (centres undefined)	KB-3-1 tox inconclusive, MCF10A rereplic 13µM, SW480 rereplic 16.4µM
O=C(NCCCN1CCOCC1)c1ccc(Cl)cc1	none (no result: KB-3-1 tox, KB-V1 MDR tox, ELG1 repair inh)

Screening results from PubChem.
